According to PubChem BioAssay (EPA / NIEHS):
Records with an inconclusive call do not appear. Active and inactive are the calls of the source. Rule for the calls, unless noted: active = hit-call score of the fitted dose curve at least 0.9, where 1 is the maximum; inactive = score below 0.9.

Experiments:
[1] = CCTE_Mundy_HCI_Cortical_Synap_Neur_Matur_NeuriteSpotCountPerNeuriteLength: CCTE's Synaptogenesis and Neurite Maturation Assay in rat cortical cells for Neurite Spot Count per Neurite Length, Mundy Lab (AID 2284210)
Procedure, shortened: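 Synaptophysin spots per unit neurite length, measured by automated imaging of MAP2/synaptophysin/Hoechst-stained neurons. Cultures from rat cortex received chemical at DIV 7 with media change through DIV 12; glial growth arrested by AraC at DIV 5; DMSO baseline.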

[2] = CCTE_Mundy_HCI_Cortical_Synap_Neur_Matur_BPCount: CCTE's Synaptogenesis and Neurite Maturation Assay in rat cortical cells for Branch Point Count, Mundy Lab (AID 2284211)
Procedure, shortened: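 HCI read-out of branch points from MAP2/synaptophysin/Hoechst immunofluorescence; rat cortical cultures, AraC DIV 5, dosing DIV 7, fixed DIV 12; fit in positive direction vs DMSO baseline.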

[3] = CCTE_Mundy_HCI_Cortical_NOG_NeuriteCount: CCTE's Neurite Outgrowth Assay in rat cortical cells for Neurite Count, Mundy Lab (AID 2284212);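 note: cells fixed about two days after chemical exposure began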
Procedure, shortened: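 Rat cortical primary cells; compound added 2 h post-plating, 1/10 dilution of working solution. Anti-betaIII-tubulin/AF488 ICC; ArrayScan neurite count vs DMSO.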

[4] = CCTE_Mundy_HCI_Cortical_NOG_NeuriteLength: CCTE's Neurite Outgrowth Assay in rat cortical cells for Neurite Length, Mundy Lab (AID 2284213)
Procedure, shortened: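 First, rat primary cortical cells were plated and, 2 h later, given test chemical as a 1/10 dilution. Finally, βIII-tubulin immunostaining enabled automated imaging of neurite length.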

[5] = CCTE_Mundy_HCI_Cortical_Synap_Neur_Matur_NeuriteLength: CCTE's Synaptogenesis and Neurite Maturation Assay in rat cortical cells for Neurite Length, Mundy Lab (AID 2284214)
Procedure, shortened: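 Cultures of rat primary cortical cells received chemical at DIV 7 and were fixed at DIV 12, after glial arrest with AraC at DIV 5. Neurite length was measured by automated imaging of MAP2 immunofluorescence.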

[6] = CCTE_Mundy_HCI_Cortical_Synap_Neur_Matur_NeuriteSpotCountPerNeuron: CCTE's Synaptogenesis and Neurite Maturation Assay in rat cortical cells for Neurite Spot Count per Neuron Count, Mundy Lab (AID 2284215)
Procedure, shortened: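 High-content imaging counts synaptophysin puncta along MAP2-labelled neurites per neuron after chemical exposure of rat cortical cells from DIV 7 to termination at DIV 12 (AraC added DIV 5). Loss of signal relative to DMSO.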

[7] = CCTE_Mundy_HCI_hN2_NOG_NeuriteCount: CCTE's Neurite Outgrowth Assay in human hN2 cells for Neurite Count, Mundy Lab (AID 2284219; active = hit-call score of the fitted dose curve at least 0.9, where 1 is the maximum)
Procedure, shortened: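 In this morphology assay, hNP1-derived neurons received test chemical 2 h post-plating and were fixed two days later in warm paraformaldehyde/sucrose containing Hoechst 33342. Neurites, labelled by rabbit anti-βIII-tubulin (1:800) and Alexa Fluor-488 (1:500), were counted automatically.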

[8] = CCTE_Mundy_HCI_hN2_NOG_NeuriteLength: CCTE's Neurite Outgrowth Assay in human hN2 cells for Neurite Length, Mundy Lab (AID 2284220; active = hit-call score of the fitted dose curve at least 0.9, where 1 is the maximum)
Procedure, shortened: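 Plate hNP1-derived neurons, then add chemical 2 h later as a 1/10 dilution. Stain with anti-βIII-tubulin then Alexa Fluor-488 secondary, and image automatically to measure neurite length.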

[9] = CCTE_Mundy_HCI_hN2_NOG_NeuronCount: CCTE's Neurite Outgrowth Assay in human hN2 cells for Neuron Count, Mundy Lab (AID 2284221; active = hit-call score of the fitted dose curve at least 0.9, where 1 is the maximum)
Procedure, shortened: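 Read-out is the number of betaIII-tubulin-positive neurons imaged by automated high-content analysis, with DMSO as negative control.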

[10] = CCTE_Mundy_HCI_Cortical_Synap_Neur_Matur_NeuriteCount: CCTE's Synaptogenesis and Neurite Maturation Assay in rat cortical cells for Neurite Count, Mundy Lab (AID 2284222);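 note: exposure from day 7 to day 12 in vitro with readout at day 12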
Procedure, shortened: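 In this multiplexed morphology readout, rat primary cortical neurons are fixed at DIV 12 following dosing at DIV 7 and stained for MAP2, synaptophysin and nuclei. High-content image analysis yields neurite count.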

[11] = CCTE_Mundy_HCI_Cortical_Synap_Neur_Matur_CellBodySpotCount: CCTE's Synaptogenesis and Neurite Maturation Assay in rat cortical cells for Cell Body Spot Count, Mundy Lab (AID 2284223)
Procedure, shortened: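 High-content imaging counts synaptophysin puncta on neuronal cell bodies per neuron after MAP2/synaptophysin immunostaining. Rat primary cortical cells, glia arrested with AraC at DIV 5, were exposed DIV 7–12; signal decrease measured against DMSO.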

[12] = CCTE_Mundy_HCI_Cortical_NOG_BPCount: CCTE's Neurite Outgrowth Assay in rat cortical cells for Branch Point Count, Mundy Lab (AID 2284237)
Procedure, shortened: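 Measured 50.33 h after dosing, this morphology endpoint uses rat primary cortical cultures labelled for betaIII-tubulin. Branch points are quantified by high-content imaging, with DMSO as negative control and baseline.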

[13] = CCTE_Mundy_HCI_hNP1_CellTiter: CCTE's Cell Titer-Glo 2 Assay in human neuroprogenitor cells for Viability, Mundy Lab (AID 2284241; active = hit-call score of the fitted dose curve at least 0.9, where 1 is the maximum)
Procedure, shortened: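 Human neural progenitor cells (hNP1, WA09-derived) were plated on poly-L-ornithine/laminin and grown 40 to 44 hours at 37 °C, 5% CO2 before chemical addition. Twenty-four hours later, ATP was measured by CellTiter-Glo luminescence; loss of signal versus DMSO indicates reduced viability.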

[14] = CCTE_Mundy_HCI_Cortical_Synap_Neur_Matur_NeuronCount: CCTE's Synaptogenesis and Neurite Maturation Assay in rat cortical cells for Neuron Count, Mundy Lab (AID 2284242; active = hit-call score of the fitted dose curve at least 0.9, where 1 is the maximum)
Procedure, shortened: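 Cortical cells from rat are plated, treated with AraC at DIV 5, and exposed to test chemicals with a media change at DIV 7. At DIV 12 they are fixed and immunostained (MAP2, synaptophysin), and imaged neuron counts are compared against DMSO controls.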

[15] = IUF_NPC2c_oligodendrocyte_migration_120hr: Leibniz Research Institute for Environmental Medicine (IUF) 120-hour Neural Progenitor Cell Migration Assay for Oligodendrocyte Migration (NPC2c) (AID 2284297);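 note: O4-positive oligodendrocyte migration distance divided by radial glia migration distance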
Procedure, shortened: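 Exposure runs 5 days from differentiation onset at 37C, seven concentrations plus solvent control, DMSO at most 0.1%, applied to primary hNPC spheres on laminin. After fixation, O4 immunostaining gives oligodendrocyte distance from the sphere core, relative to radial glia migration.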

[16] = IUF_NPC2a_radial_glia_migration_120hr: Leibniz Research Institute for Environmental Medicine (IUF) 120-hour Neural Progenitor Cell Migration Assay for Radial Glia Migration (NPC2a) (AID 2284298)
Procedure, shortened: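 Migration distance in um, sphere core edge to migration-area edge, derived by nuclei-density algorithm from Hoechst images after 120 h compound exposure. Primary hNPC spheres differentiated on poly-D-lysine/laminin in N2 medium, 37C; medium half-replaced day 3.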

[17] = IUF_NPC2a_radial_glia_migration_72hr: Leibniz Research Institute for Environmental Medicine (IUF) 72-hour Neural Progenitor Cell Migration Assay for Radial Glia Migration (NPC2a) (AID 2284299)
Procedure, shortened: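 Single 0.3 mm neurospheres were plated per well in N2 differentiation medium and exposed from the start of differentiation. After 72 hours, brightfield images were taken and radial glia migration from the sphere core edge was measured manually in four directions, averaged per well.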

[18] = IUF_NPC2b_neuronal_migration_120hr: Leibniz Research Institute for Environmental Medicine (IUF) 120-hour Neural Progenitor Cell Migration Assay for Neuron Migration (NPC2b) (AID 2284300)
Procedure, shortened: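 TUBB3-positive neurons are imaged after 120 h of differentiation, and their mean distance from the sphere edge is normalised to radial glia migration. Single 0.3 mm fetal hNPC spheres on poly-D-lysine/laminin received 7 compound concentrations, ≤0.1% DMSO, refreshed at day 3.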

[19] = IUF_NPC3_neuronal_differentiation_120hr: Leibniz Research Institute for Environmental Medicine (IUF) 120-hour Neuronal Differentiation Assay (NPC3) (AID 2284301)
Procedure, shortened: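 Value is percent TUBB3-positive neurons among Hoechst-stained nuclei in the migration area, scored by trained CNN after 120 h differentiation. Primary hNPC spheres on poly-D-lysine/laminin, N2 medium, continuous dosing from day 0, half-refeed day 3; DMSO reference.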

[20] = IUF_NPC4_neurite_length_120hr: Leibniz Research Institute for Environmental Medicine (IUF) 120-hour Neuronal Morphology Assay for Neurite Length (NPC4) (AID 2284302)
Procedure, shortened: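 Neurite length, the mean in um across TUBB3-stained neurons, is derived by skeletonization of high-content images after 120 h differentiation. Compound exposure, 7 concentrations plus solvent control, ran from plating of hNPC spheres on poly-D-lysine/laminin, with medium half-replaced on day 3.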

[21] = IUF_NPC5_oligodendrocyte_differentiation_120hr: Leibniz Research Institute for Environmental Medicine (IUF) 120-hour Oligodendrocyte Differentiation Assay (NPC5) (AID 2284304; active = hit-call score of the fitted dose curve at least 0.9, where 1 is the maximum;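 note: primary human fetal neural progenitor spheres plated to migrate and differentiate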)
Procedure, shortened: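 Oligodendrocyte differentiation scored as O4-positive cells, found by CNN image analysis, as percent of Hoechst-stained nuclei in the migration area. Scoring followed 5 days of exposure of plated hNPC neurospheres differentiating in DMEM/F12 N2 medium at 37C, with compound refreshed at day 3.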

[22] = IUF_NPC2-5_cytotoxicity_72hr: Cytotoxicity Assessment at 72 hours in the Leibniz Research Institute for Environmental Medicine (IUF) Neural Progenitor Cell Migration and Differentiation Assay for Cytotoxicity (NPC2-5) (AID 2284306; active = hit-call score of the fitted dose curve at least 0.9, where 1 is the maximum;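 note: LDH release into supernatant measured by resorufin fluorescence marking membrane damage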)
Procedure, shortened: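 Membrane-integrity cytotoxicity at 72 h, read as LDH-driven resorufin fluorescence in supernatant. hNPC spheres from fetal cortex differentiate on coated plates in N2 medium, 37C, 5% CO2; seven serial compound concentrations plus solvent control (DMSO ≤0.1%).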

[23] = IUF_NPC2-5_cytotoxicity_120hr: Cytotoxicity Assessment at 120 hours in the Leibniz Research Institute for Environmental Medicine (IUF) Neural Progenitor Cell Migration and Differentiation Assay (NPC2-5) (AID 2284307; active = hit-call score of the fitted dose curve at least 0.9, where 1 is the maximum)
Procedure, shortened: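 Membrane-integrity loss measured as LDH activity in medium supernatant via resazurin-to-resorufin fluorescence after 120 h exposure. hNPC spheres from GW 16-19 fetal cortex differentiated on poly-D-lysine/laminin, 37C, medium half-refreshed day 3; seven concentrations, DMSO max 0.1%.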

[24] = IUF_NPC2-5_cell_number_120hr: Cell Number Assessment at 120 hours in the Leibniz Research Institute for Environmental Medicine (IUF) Neural Progenitor Cell Migration and Differentiation Assay (NPC2-5) (AID 2284308);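 note: count of Hoechst-stained nuclei in migration zone around plated human neural progenitor spheres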
Procedure, shortened: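 Counting of all Hoechst-stained nuclei in the migration area at 120 h, versus DMSO control. Primary hNPC spheres differentiated on poly-D-lysine/laminin in N2 medium at 37C, dosed from day 0 (7 concentrations, DMSO ≤0.1%), half-refed day 3.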

[25] = IUF_NPC2-5_viability_120hr: Viability Assessment at 120 hours in the Leibniz Research Institute for Environmental Medicine (IUF) Neural Progenitor Cell Migration and Differentiation Assay (NPC2-5) (AID 2284312)
Procedure, shortened: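 Alamar blue resorufin fluorescence read after 5 days of differentiation, with compound present from day 0 and replenished at day 3. Primary hNPC spheres on laminin-coated plates, 37C; seven concentrations plus solvent control, fitted against DMSO.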

[26] = IUF_NPC1_cytotoxicity_72hr: Cytotoxicity Assessment at 72 hours in the Leibniz Research Institute for Environmental Medicine (IUF) Neural Progenitor Cell Proliferation Assay (NPC1) (AID 2284332; active = hit-call score of the fitted dose curve at least 0.9, where 1 is the maximum;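 note: rising LDH signal means more cytotoxicity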)
Procedure, shortened: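 Membrane-integrity loss is scored from LDH released into the medium, detected as resorufin fluorescence, with activity fitted upward relative to baseline. Test material stays on human fetal-derived progenitor spheres for 72 h.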

Measured: outcome

C[C@H](CS)C(=O)N1CCC[C@H]1C(=O)O
inactive: all assays above
